A short description of assay [1]: NCI Yeast Anticancer Drug Screen. Data for the rad50 strain (AID 155).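 Also: 0% = growth of vehicle-only cultures of the same strain.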 To be noted: S. cerevisiae rad50 strain growth inhibition; at 50.0 µM; hits give high values. The method in brief:
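Inhibition values express reduced yeast growth in compound-treated cultures relative to vehicle-treated controls.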

Assay [2] is described as follows: NCI Yeast Anticancer Drug Screen. Data for the mec2-1 strain (AID 157). To be noted: S. cerevisiae mec2-1 strain, at 50.0 µM, hits give high values. Summed up: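 Readout is yeast growth inhibition, normalised to vehicle-treated controls, in the mec2-1 strain exposed to compound.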
A short description of assay [3]: NCI Yeast Anticancer Drug Screen. Data for the sgs1 mgt1 strain (AID 161).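 Also: 0% = growth of cultures given vehicle only.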 To be noted: S. cerevisiae sgs1 mgt1 strain, at 50.0 µM, hits give high values. The method in brief: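 This yeast growth screen uses a strain with defined DNA-repair lesions; compound-treated growth is compared with vehicle-treated growth.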
Assay [4] in a line: NCI Yeast Anticancer Drug Screen. Data for the cln2 rad14 strain (AID 165).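 Also: 0% = growth equal to vehicle treated cultures.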 To be noted: S. cerevisiae cln2 rad14 strain, at 50.0 µM, hits give high values. The method in brief: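 Relative to vehicle controls, growth inhibition of compound-treated cln2 rad14 yeast was recorded.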
Assay [5] is described as follows: NCI Yeast Anticancer Drug Screen. Data for the bub3 strain (AID 167). To be noted: S. cerevisiae bub3 mutant strain, at 50.0 µM, hits give high values. The method in brief: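 Steps: expose the mutant yeast strain to compound; grow alongside vehicle-treated cultures; measure growth; express inhibition against the vehicle cultures.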
The nature of assay [6]: NCI Yeast Anticancer Drug Screen. Data for the mlh1 rad18 strain (AID 175). To be noted: S. cerevisiae mlh1 rad18 strain growth inhibition; at 50.0 µM; hits give high values. The method in brief:
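Test agents were incubated with a yeast strain of defined genotype (DNA damage repair defect). Inhibition of growth was derived by comparison with vehicle-exposed cultures.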

The panel holds about 79,000 compounds, 15% with a hit somewhere; the sample as a whole holds those more often. A number with no mark means an inactive call. Active and inactive are the calls of the source. Rule as the data show it: active = growth inhibition above about 70%; inactive = the rest.

On to `CC(=O)Oc1cc2c(c3ccccc13)CCC2=O`, for which the growth inhibition in assay [1] is 13.4%; in assay [2] it was 7.2%; in assay [3], -7.85%; in assay [4], -0.9%; in assay [5], 20.4%; in assay [6], 6.05%.
For `O=C(OCCN=C1c2ccccc2CCc2ccccc21)c1ccccc1`, the growth inhibition is -12.2% in assay [1]; -6.45% in assay [2]; 18.9% in assay [3]; 6.8% in assay [4]; 37.3% in assay [5]; 0.4% in assay [6].
Take `Clc1ccc(-n2cccc2)cc1`: the growth inhibition is -4.75% in assay [1]; 0.25% in assay [2]; 10.7% in assay [3]; 5.8% in assay [4]; -19.6% in assay [5]; -6.3% in assay [6].
Take `O=C(C=C1CCCCC1)c1ccccc1`: the growth inhibition in assay [1] is 12.9%; in assay [2] it was -6.35%; in assay [3], 7.45%; in assay [4], -6.2%; in assay [5] it was 2.9%; in assay [6], 5.25%.
Regarding `[Cl][Pd][Cl].[NH-]c1ccc(/C=C2\C=Cc3ccccc32)cc1.[NH-]c1ccc(/C=C2\C=Cc3ccccc32)cc1`, the growth inhibition in assay [1] was 89.5% (active); in assay [2] it was 32.8%; in assay [3], 83.7% (active); in assay [4], 47.4%; in assay [5], 75.5% (active); in assay [6], 79.3% (active).
As for `CC(=O)N/N=C1/NN(C(C)=O)C2(S1)C(=O)Nc1ccc(C)cc12` (stereo unspecified), the growth inhibition in assay [1] was -4.15%; in assay [2], 38.8%; in assay [3], 40.1%; in assay [4], 28.8%; in assay [5], 24.8%; in assay [6] it was 7.7%.
As to `Cc1ccc(-n2cc(-c3ccc(Cl)cc3)c3c(=N)n(N)cnc32)cc1`, the growth inhibition in assay [1] is -12.2%; in assay [2] it was -14.2%; in assay [3], 49.8%; in assay [4], 26.2%; in assay [5], 16.8%; in assay [6], 47%.
Consider `O=C(Nc1ccccc1O)c1ccc(Cl)c(Cl)c1`, for which the growth inhibition in assay [1] is -7.6%; in assay [2], 32%; in assay [3], 33.2%; in assay [4], -23.2%; in assay [5], 49%; in assay [6] it was 36.2%.
For the molecule `O=C(CC1C(=O)Nc2ccccc2S1=O)Nc1ccc(Cl)cc1` (stereo unspecified), the growth inhibition in assay [1] is 41.9%; in assay [2] it was 38%; in assay [3], 59.8%; in assay [4] it was 18.4%; in assay [5], 48%; in assay [6], 56.3%.
For `Nc1ccc(S(=O)(=O)Nc2nc3ccccc3nc2Nc2ccc(S(N)(=O)=O)cc2)cc1`, the growth inhibition was 6.3% in assay [1]; -5.05% in assay [2]; -13.8% in assay [3]; -13.7% in assay [4]; -10.3% in assay [5]; -13.6% in assay [6].
Take `S=c1nc(-c2ccnc(-c3nc(=S)[nH][nH]3)c2)[nH][nH]1`: the growth inhibition was -18.4% in assay [1]; -18.4% in assay [2]; -18.8% in assay [3]; 43.7% in assay [4]; -9.75% in assay [5]; -43.7% in assay [6].
Turning to `C=CCN(CC=C)CNC(C)=O`, the growth inhibition in assay [1] was -9.7%; in assay [2] it was -14.7%; in assay [3] it was -8.4%; in assay [4], -17%; in assay [5], -7.55%; in assay [6], -10.8%.
With `Cc1cc(N(CCC#N)CCC#N)ccc1/C(N=Nc1ccc([N+](=O)[O-])cc1)=N\NC(=O)c1cc(Cl)ccc1C(=O)c1ccccc1`, the growth inhibition is 9.3% in assay [1]; 3.15% in assay [2]; -15.7% in assay [3]; -4.25% in assay [4]; -22.4% in assay [5]; 7.7% in assay [6].
As for `CC(C)=CCc1c(C)c(O)c(C)c(C)c1O`, the growth inhibition was 7.15% in assay [1]; 1.25% in assay [2]; 9.6% in assay [3]; -71.9% in assay [4]; -11.4% in assay [5]; 8.05% in assay [6].
Turning to `CSc1ccc(NC(=O)Nc2cc(C)c(C)cc2C)cc1`, the growth inhibition in assay [1] is 16.6%; in assay [2] it was 2.1%; in assay [3], 6.75%; in assay [4], 21.4%; in assay [5], 14.5%; in assay [6], 2.85%.
On to `O=c1cc(NCc2cccc([N+](=O)[O-])c2)[nH]c(=O)[nH]1`, for which the growth inhibition was 0.1% in assay [1]; 8.2% in assay [2]; 5.05% in assay [3]; -12.6% in assay [4]; -5.5% in assay [5]; 6.6% in assay [6].
On to `Cc1cccc2c1CCC21OC(=O)c2c1cc(F)c1ccccc21` (stereo unspecified), for which the growth inhibition in assay [1] is -13.3%; in assay [2], -15.4%; in assay [3] it was -8.5%; in assay [4], 2.55%; in assay [5], 14.5%; in assay [6], 4.35%.
Regarding `O=C1C/C(=C/c2ccccc2[N+](=O)[O-])C(=O)N1c1ccccc1`, the growth inhibition in assay [1] is 16.4%; in assay [2] it was 4.35%; in assay [3], 13.4%; in assay [4] it was -36.1%; in assay [5] it was 3.8%; in assay [6] it was 11.2%.
As for `O=C(NCCc1c[nH]c2ccccc12)C1CC1`, the growth inhibition in assay [1] is -40%; in assay [2], 16.6%; in assay [3] it was -14.8%; in assay [4] it was -32.2%; in assay [5], 7.05%; in assay [6] it was -25.9%.
Take `CCOC(=O)C1(C(=O)OCC)CC1c1ccccc1` (stereo unspecified): the growth inhibition was 4.6% in assay [1]; -32.5% in assay [2]; 5.5% in assay [3]; -0.6% in assay [4]; -11.7% in assay [5]; -3.2% in assay [6].
On to `CC(=O)N(C)c1ccc(NC(=S)NC(=O)c2cccc([N+](=O)[O-])c2)cc1`, for which the growth inhibition in assay [1] is 3.55%; in assay [2] it was 21.6%; in assay [3], 6.9%; in assay [4], -4.15%; in assay [5] it was 27.5%; in assay [6], 7.05%.

(Values after PubChem BioAssay (NCI).)
